LYPLA1 inh – blocks human lysophospholipase 1, a PME1 counter-screen | AID 2174 | hit rate 0.16% among 320,000 | recombinant LYPLA1, FP-Rh probe fluorescence polarization | O75608 | inhibition, % at 5.9 µM;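 active = inhibition above the mean of all tested compounds plus 3 SD, set per campaign, cut at about 14% in these data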;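 note: inhibitors block serine hydrolase probe labeling of LYPLA1 so polarization falls; 0% = enzyme with DMSO and 100% = wells lacking LYPLA1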
Target sequence (O75608 whole entry, looked up): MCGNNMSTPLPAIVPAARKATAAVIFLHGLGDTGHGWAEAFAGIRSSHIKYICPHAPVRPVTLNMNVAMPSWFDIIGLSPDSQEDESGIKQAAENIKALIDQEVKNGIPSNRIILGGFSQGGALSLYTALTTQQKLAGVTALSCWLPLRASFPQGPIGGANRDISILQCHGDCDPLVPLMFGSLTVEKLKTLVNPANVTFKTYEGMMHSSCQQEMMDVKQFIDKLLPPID
Fam108B counter – counter-screen for RBBP9 inhibitors: inhibitors of mouse Fam108B; inhibition, % at 9.51 µM; hit rate 0.33% among 300,000; recombinant Fam108B, FP-Rh probe fluorescence polarization;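 active = inhibition above the screen mean inhibition plus 3 SD, computed separately per campaign, cut at about 18% in these data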;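 note: inhibitors lower polarization as less probe binds the enzyme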
PAD4 FP inh – blocks human protein arginine deiminase 4; AID 485272; hit rate 0.41% among 330,000; recombinant PAD4, RCA probe fluorescence polarization; inhibition, % at 6.36 µM; Q9UM07;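 active = percent inhibition above a cutoff equal to the mean of all tested compounds plus 3 SD, cut at about 15% in these data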;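 note: 0% = PAD4 with RCA probe and DMSO and 100% = probe without PAD4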
LYPLA2 inh – counter-screen for PME1 inhibitors: inhibitors of human LYPLA2; O95372; recombinant LYPLA2, FP-Rh probe fluorescence polarization; inhibition, % at 5.9 µM; hit rate 0.38% among 320,000;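 active = inhibition above the screen-wide mean plus 3 SD, limit set per campaign, cut at about 26% in these data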;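 note: 0% = LYPLA2 with DMSO and 100% = wells lacking LYPLA2 enzyme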
Target sequence (O95372 whole entry, looked up): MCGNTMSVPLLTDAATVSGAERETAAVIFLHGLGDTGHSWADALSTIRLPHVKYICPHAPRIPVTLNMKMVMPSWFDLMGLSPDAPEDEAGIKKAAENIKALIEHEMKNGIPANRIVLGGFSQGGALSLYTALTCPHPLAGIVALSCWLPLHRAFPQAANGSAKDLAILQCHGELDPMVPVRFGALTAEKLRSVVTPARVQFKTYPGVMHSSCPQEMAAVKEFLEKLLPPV
PME-1 primary – PME-1 (human) inhibition. Q9Y570. recombinant PME-1, FP-Rh probe fluorescence polarization. inhibition, % at 5.9 µM. hit rate 0.53% among 320,000. AID 2130;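 active = inhibition above the campaign mean of all compounds plus 3 SD, cut at about 26% in these data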;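 note: competitive labeling of PME-1 active site by serine hydrolase directed probe; 0% = PME-1 with DMSO and 100% = wells lacking PME-1 enzyme; inhibitors block probe labeling so polarization falls and inhibition rises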
GSTO1 counter – GSTO1 inhibition, counter-screen for RBBP9 inhibitors | AID 1974 | inhibition, % at 5.96 µM | hit rate 1.1% among 300,000 | P78417 | recombinant GSTO1, activity-based probe fluorescence polarization;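 active = inhibition above the campaign mean inhibition plus 3 SD, cut at about 35% in these data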;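 note: 0% = GSTO1-1 with DMSO and 100% = wells lacking GSTO1-1 enzyme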
LYPLA1 conf – LYPLA1 (human) inhibition, confirmation counter-screen; inhibition, % at 5.9 µM; shares compounds with LYPLA1 inh; recombinant LYPLA1, FP-Rh probe fluorescence polarization; hit rate 69% among 480; AID 2233;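 active = mean inhibition across replicates above the hit cutoff set in the primary screen, cut at about 15% in these data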;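 note: loss of FP-Rh probe labeling of LYPLA1 seen as lower polarization; 0% = LYPLA1 with DMSO and 100% = wells lacking LYPLA1 enzyme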
* marks the source's active call; other numbers are inactive results. Sampled rows, rich in hits. Any-hit rate of the full collection: about 1.8%.

O=C(CCS(=O)(=O)c1ccc(Cl)cc1)NCCN1C(=O)S/C(=C\c2ccccc2F)C1=O was read as LYPLA1 inh -6, Fam108B counter -1, PAD4 FP inh 4, LYPLA2 inh 1, PME-1 primary -7 and GSTO1 counter 2.
Cc1ccc(S(=O)(=O)N2CCC[C@H]2C(=O)OC(C)C(=O)Nc2ncc(Cl)cc2Cl)cc1 (some centres undefined) was read as LYPLA1 inh 2, Fam108B counter -2, PAD4 FP inh -1, LYPLA2 inh -2, PME-1 primary 2 and GSTO1 counter -4.
`CCOC(=O)c1c(C)[nH]c(C)c1C(=O)COC(=O)c1c(OC)cccc1OC` gave LYPLA1 inh -5, Fam108B counter 2, PAD4 FP inh -2, LYPLA2 inh 0, PME-1 primary -2 and GSTO1 counter 3.
CN(C)S(=O)(=O)c1ccc(NC(=O)N2CCN(c3ccccc3Cl)CC2)cc1 was read as LYPLA1 inh 1, Fam108B counter -3, PAD4 FP inh -4, LYPLA2 inh 12, PME-1 primary 4 and GSTO1 counter -8.
`COc1cc(NC(=O)C2CCC(CNc3c(N4CCCCC4)c(=O)c3=O)CC2)cc(OC)c1` (centres undefined) gave LYPLA1 inh 24*, Fam108B counter 0, PAD4 FP inh 4, LYPLA2 inh 6, PME-1 primary 2, GSTO1 counter 7 and LYPLA1 conf 31*.
CNc1oc(/C=C/c2cccc(OC)c2)nc1C#N was read as LYPLA1 inh 2, Fam108B counter 3, PAD4 FP inh -1, LYPLA2 inh -12, PME-1 primary 6 and GSTO1 counter 0.
Screening CCOC(=O)c1cnc(SCC(=O)Nc2ccc(N3CCOCC3)c(Cl)c2)nc1N returned LYPLA1 inh 16*, Fam108B counter 3, PAD4 FP inh 0, LYPLA2 inh 12, PME-1 primary 4, GSTO1 counter -3 and LYPLA1 conf 26*.
CCOC(=O)c1c(NC(=O)CSc2ncnc3ccccc23)sc(C(C)=O)c1C was read as LYPLA1 inh 16*, Fam108B counter -1, PAD4 FP inh 10, LYPLA2 inh 5, PME-1 primary 4, GSTO1 counter -6 and LYPLA1 conf 8.
NC(=O)C1=C[C@H](c2ccc(C(F)(F)F)cc2)C[C@H](OCc2ccc(CO)cc2)O1 was read as LYPLA1 inh 30*, Fam108B counter 3, PAD4 FP inh -7, LYPLA2 inh 13, PME-1 primary 14, GSTO1 counter 3 and LYPLA1 conf 34*.
`O=C1/C(=C/c2cccc([N+](=O)[O-])c2)Oc2cc(O)ccc21` gave LYPLA1 inh 17*, Fam108B counter 14, PAD4 FP inh 3, LYPLA2 inh 10, PME-1 primary 4, GSTO1 counter 11 and LYPLA1 conf 15*.
For O=C(CN1CCN(c2ccccn2)CC1)Nc1cc(C(F)(F)F)ccc1Cl the results were LYPLA1 inh 54*, Fam108B counter 7, PAD4 FP inh -5, LYPLA2 inh -5, PME-1 primary 10, GSTO1 counter 8 and LYPLA1 conf 55*.
COc1ccc(S(=O)(=O)N2CCC(CN3C(=O)c4cccc5cccc(c45)C3=O)CC2)cc1 was read as LYPLA1 inh -2, Fam108B counter -9, PAD4 FP inh -3, LYPLA2 inh 5, PME-1 primary 10 and GSTO1 counter -5.
CCOc1ccc(CCNC(=O)CS(=O)Cc2nc(-c3ccc(OC)c(OC)c3)oc2C)cc1OCC (centres undefined) was read as LYPLA1 inh -1, Fam108B counter 0, PAD4 FP inh 0, LYPLA2 inh 3, PME-1 primary -4 and GSTO1 counter 3.
`CCOc1ccc(/C=N/Nc2cc(N3CCOCC3)nc(C)n2)c(O)c1` gave LYPLA1 inh 30*, Fam108B counter 10, PAD4 FP inh -3, LYPLA2 inh 13, PME-1 primary 30*, GSTO1 counter 8 and LYPLA1 conf 33*.
For Cc1cc(C)c2c(N)c(C(=O)Nc3nccs3)sc2n1 the results were LYPLA1 inh 17*, Fam108B counter 2, PAD4 FP inh -1, LYPLA2 inh 0, PME-1 primary 6, GSTO1 counter -2 and LYPLA1 conf 11.
Screening CC(=O)c1sc(NC(=O)C2CCN(C(=O)c3ccc(F)cc3)CC2)nc1-c1ccccc1 returned LYPLA1 inh 20*, Fam108B counter 0, PAD4 FP inh -5, LYPLA2 inh 20, PME-1 primary 12, GSTO1 counter 5 and LYPLA1 conf 29*.
For CCOC(=O)c1sc2cc([N+](=O)[O-])cc(SCC(=O)OC)c2c1N the results were LYPLA1 inh 15*, Fam108B counter 7, PAD4 FP inh -7, LYPLA2 inh 4, PME-1 primary 8, GSTO1 counter 36* and LYPLA1 conf 29*.
CCOC(=O)c1c(NC(=O)C2CC(Cl)=CCC2C(=O)O)sc2c1CCCCC2 (centres undefined) was read as LYPLA1 inh 3, Fam108B counter -2, PAD4 FP inh -3, LYPLA2 inh 14, PME-1 primary 7 and GSTO1 counter 26.
`COc1cc(NC(=O)C2CCC(CNc3c(N4CCC(C)CC4)c(=O)c3=O)CC2)cc(OC)c1` (centres undefined) gave LYPLA1 inh 39*, Fam108B counter 1, PAD4 FP inh 0, LYPLA2 inh 4, PME-1 primary 3, GSTO1 counter -4 and LYPLA1 conf 40*.
`CCN(c1ccccc1)S(=O)(=O)c1ccc(OC)c(NC(=O)CN(C)C)c1` gave LYPLA1 inh 15*, Fam108B counter 0, PAD4 FP inh 0, LYPLA2 inh 4, PME-1 primary 1, GSTO1 counter -3 and LYPLA1 conf 7.
Screening COC(=O)CCCC(=O)N1CCCC(C(=O)c2ccc(-c3ccccc3)cc2)C1 (centres undefined) returned LYPLA1 inh 21*, Fam108B counter 7, PAD4 FP inh 2, LYPLA2 inh 3, PME-1 primary -3, GSTO1 counter 2 and LYPLA1 conf 29*.
For O=C1NC(=O)/C(=C/c2cccc3ccccc23)S1 the results were LYPLA1 inh -2, Fam108B counter -5, PAD4 FP inh 3, LYPLA2 inh 5, PME-1 primary -6 and GSTO1 counter -29.
O=C(CSCCO)Nc1ccc(C2CCCCC2)cc1 was read as LYPLA1 inh 1, Fam108B counter 3, PAD4 FP inh -1, LYPLA2 inh 2, PME-1 primary -1 and GSTO1 counter 10.
COCCCC1CCN(C(=O)CCc2nnc(CCCCc3ccccc3)o2)CC1 was read as LYPLA1 inh 17*, Fam108B counter 0, PAD4 FP inh -3, LYPLA2 inh 8, PME-1 primary -2, GSTO1 counter 11 and LYPLA1 conf 17*.

Bioassay records as filed in PubChem.
